# Test results taken from publication PMC11062922 (Nature Chemical Biology, 2023).
# Like-named read-outs stand apart in the source and are kept apart here.
# How the values were obtained:
# Set-up in all cases: species or system human, MV4-11 + K-562 + COLO205 + SK-N-BE2 + OVCAR-8
# [1] = test system: IRAK3; settings: read-out: apparent Kd, n = 1
# [2] = test system: PIK3CD; settings: read-out: apparent Kd, n = 1
# [3] = test system: CDC42BPB; settings: read-out: apparent Kd, n = 1
# [4] = test system: NUAK2; settings: read-out: apparent Kd, n = 1
# [5] = test system: MARK2; settings: read-out: apparent Kd, n = 1
# [6] = test system: PRKAA2; settings: read-out: apparent Kd; compound concentrations: 100 nM and 1000 nM (sheet 'Samples'), CATDS: 1.2623383108322899E-2; n = 1
# [7] = test system: RPS6KA3; settings: read-out: apparent Kd, n = 1
# [8] = test system: TTK; settings: read-out: apparent Kd, compound concentrations: 100 nM and 1000 nM (sheet 'Samples'), n = 1
# [9] = test system: ACVR1B; settings: read-out: apparent Kd, n = 1
# [10] = test system: EPHB1; settings: read-out: apparent Kd; compound concentrations:100 nM and 1000 nM (sheet 'Samples'); n = 1
# [11] = test system: BUB1; settings: read-out: apparent Kd; compound concentrations:100 nM and 1000 nM (sheet 'Samples'); n = 1
# [12] = test system: LCK; settings: read-out: apparent Kd; compound concentrations:100 nM and 1000 nM (sheet 'Samples'); n = 1
# [13] = test system: MAP3K11; settings: read-out: apparent Kd; compound concentrations:100 nM and 1000 nM (sheet 'Samples'); n = 1
# [14] = test system: MAPK14; settings: read-out: apparent Kd; compound concentrations:100 nM and 1000 nM (sheet 'Samples'); n = 1
# [15] = test system: AURKB; settings: read-out: apparent Kd, n = 1
# [16] = test system: PRKCA; settings: read-out: apparent Kd, n = 1
# [17] = test system: RPS6KB1; settings: read-out: apparent Kd; compound concentrations:100 nM and 1000 nM (sheet 'Samples'); n = 1
# [18] = compound concentrations:100 nM and 1000 nM (sheet 'Samples')
compound,measurement,setting,value
COC(=O)c1cccc(NC(=O)NC2CCN(c3ccnc(Nc4cc(OC)c(OC)c(OC)c4)n3)C2)c1 (centres unmarked) [GSK1379767A],potency estimated from few doses,"[1]; compound concentrations: 100 nM and 1000 nM (sheet 'Samples'), CATDS: 0.12620401960154601",1050 nM
same,potency estimated from few doses,"[2]; compound concentrations: 100 nM and 1000 nM (sheet 'Samples'), CATDS: 0.49933192218353101",112 nM
c1ccc(-c2n[nH]cc2Nc2ccnc3ccccc23)nc1 [GW694077X],potency estimated from few doses,"[1]; compound concentrations: 100 nM and 1000 nM (sheet 'Samples'), CATDS: 9.0170551839232005E-2",57.6 nM
same,potency estimated from few doses,"[2]; compound concentrations: 100 nM and 1000 nM (sheet 'Samples'), CATDS: 5.6537253255213298E-2",148 nM
Cl.Cl.NC(CNC(=O)c1cc(Br)c(-c2ccnc3[nH]ccc23)s1)c1ccccc1.NC(CNC(=O)c1cc(Br)c(-c2ccnc3[nH]ccc23)s1)c1ccccc1 (centres unmarked) [GSK1322949A],potency estimated from few doses,"[3]; compound concentrations: 100 nM and 1000 nM (sheet 'Samples'), CATDS: 4.7345157694920897E-2",499 nM
same,potency estimated from few doses,"[4]; compound concentrations: 100 nM and 1000 nM (sheet 'Samples'), CATDS: 3.0654913086493301E-2",1150 nM
COc1cc[nH]c1/C=C1\C(=O)Nc2ccc(F)c(C#CC3(O)CCNCC3)c21.Cl [RO0282986-001],potency estimated from few doses,"[5]; compound concentrations: 100 nM and 1000 nM (sheet 'Samples'), CATDS: 1.32977550051059E-2",536 nM
same,potency estimated from few doses,[6],618 nM
same,potency estimated from few doses,"[7]; compound concentrations: 100 nM and 1000 nM (sheet 'Samples'), CATDS: 1.1263723561624001E-2",868 nM
same,potency estimated from few doses,[8]; CATDS: 9.4369633718921209E-3,1690 nM
NCC(NC(=O)c1cc(-c2cn[nH]c2)c(-c2ccnc3[nH]ccc23)s1)c1ccccc1.NCC(NC(=O)c1cc(-c2cn[nH]c2)c(-c2ccnc3[nH]ccc23)s1)c1ccccc1.O=C(O)C(F)(F)F.O=C(O)C(F)(F)F (centres unmarked) [GSK1325775A],potency estimated from few doses,"[9]; compound concentrations: 100 nM and 1000 nM (sheet 'Samples'), CATDS: 3.7153250837812998E-2",1020 nM
same,potency estimated from few doses,"[3]; compound concentrations: 100 nM and 1000 nM (sheet 'Samples'), CATDS: 0.23472145831324301",29.3 nM
CS(=O)(=O)Nc1ccc(-c2ccnc3[nH]ccc23)cc1 [GSK993273A],potency estimated from few doses,[2]; [18],183 nM
COc1ccc(Nc2nccc(-c3ccc(NC(=O)c4cc5cc(F)ccc5[nH]4)cc3)n2)cc1 [GSK1229496A],potency estimated from few doses,"[9]; compound concentrations: 100 nM and 1000 nM (sheet 'Samples'), CATDS: 0.38937877773487001",643 nM
CNc1cc(-c2ccc3c(N)n[nH]c3c2)nc(N)n1 [GSK2224810A],potency estimated from few doses,[9]; [18],361 nM
same,potency estimated from few doses,[10],1180 nM
same,potency estimated from few doses,[2]; [18],83.4 nM
CC(C)Oc1ccc2c(-c3ccnc(Nc4ccc(N5CCN(C)CC5)cc4)n3)cnn2n1 [GW696155X],potency estimated from few doses,[11],853 nM
same,potency estimated from few doses,[1]; [18],464 nM
same,potency estimated from few doses,[4]; [18],600 nM
CC(C)Nc1cc(-c2ccc3c(N)n[nH]c3c2)nc(N)n1 [GSK2221681A],potency estimated from few doses,[9]; [18],803 nM
CS(=O)(=O)CCn1c(=O)c(Oc2ccc(F)cc2F)cc2cnc(NC3CCOCC3)nc21 [RO5027956-000],potency estimated from few doses,[11],1490 nM
same,potency estimated from few doses,[10],892 nM
same,potency estimated from few doses,[12],1160 nM
same,potency estimated from few doses,[13],1930 nM
same,potency estimated from few doses,[14],17.9 nM
CS(=O)(=O)Nc1cccc(-c2ccc3c(NC(=O)C4CC4)n[nH]c3c2)c1 [SB-742864],potency estimated from few doses,"[2]; compound concentrations: 100 nM and 1000 nM (sheet 'Samples'), CATDS: 0.40980617743007602",162 nM
NS(=O)(=O)c1ccc(NC=C2C(=O)Nc3ccc4ncsc4c32)cc1 [GW589933X],potency estimated from few doses,"[15]; compound concentrations: 100 nM and 1000 nM (sheet 'Samples'), CATDS: 1.80896314222295E-2",1370 nM
same,potency estimated from few doses,"[4]; compound concentrations: 100 nM and 1000 nM (sheet 'Samples'), CATDS: 1.7918277394981801E-2",1420 nM
same,potency estimated from few doses,[8]; CATDS: 2.1205991954571499E-2,817 nM
Cc1occc1-c1nc(N)c(OC[C@@H](N)Cc2c[nH]c3ccccc23)cc1-c1cc2c(C)n[nH]c2cn1 [GSK1660450B],potency estimated from few doses,[3]; [18],106 nM
same,potency estimated from few doses,[5]; [18],639 nM
same,potency estimated from few doses,[2]; [18],8.67 nM
same,potency estimated from few doses,[16]; [18],40 nM
same,potency estimated from few doses,[7]; [18],861 nM
same,potency estimated from few doses,[17],112 nM
Cl.Cn1cc(C2=C(c3c4n(c5ccccc35)CCNC4)C(=O)NC2=O)c2ccccc21 [RO0318365-001],potency estimated from few doses,"[16]; compound concentrations: 100 nM and 1000 nM (sheet 'Samples'), CATDS: 4.6045234882761202E-2",2150 nM
Nc1nc(-c2ccc3c(N)n[nH]c3c2)cc(N2CCCC(NC(=O)c3ccccc3)C2)n1 (centres unmarked) [GSK2286775B],potency estimated from few doses,[15]; [18],414 nM
